{"source": "paper PMC4552634", "about": "“A New Set of Chemical Starting Points with Plasmodium falciparum Transmission-Blocking Potential for Antimalarial Drug Discovery” (PLoS ONE, 2015)", "note": "Among all 13,000 compounds or so, about 3,200 (25%) showed an effect of 50% or more. This is one part of the list.", "data": [{"test_system": "P. falciparum stage V gametocytes", "set-up": "BacTiter-Glo ATP luminescence viability of purified stage V gametocytes in 384-well plates, per cent inhibition versus DMSO", "conditions": "48 h, 5 µM; inhibitor", "units": {"% Inhibition": "%"}, "values": [{"smiles": "Cc1nnc2c(NC(=O)NC3CCCC3)cc3cc(-c4ccc(CN5CCCCC5)cc4)ccc3n12", "note": "[TCMDC-136711]", "% Inhibition": 3.866}, {"smiles": "Cc1cc(N2CCC(C)CC2)nc2cc(O)ccc12", "note": "[TCMDC-124413]", "% Inhibition": -4.047}, {"smiles": "O=C1NC(=O)C(c2ccc(Cl)cc2)=C1Nc1cccc(S(=O)(=O)C(F)(F)F)c1", "note": "[TCMDC-139487]", "% Inhibition": 41.44}, {"smiles": "CN1CCN(c2ccc(Nc3c(C(N)=O)cnc4cc(-c5ccoc5)ccc34)cc2C(F)(F)F)CC1.Cl", "note": "[TCMDC-135443]", "% Inhibition": 2.768}, {"smiles": "Cc1cc(C2CCN(CCCCNC(=O)c3ccc(NC(=O)c4ccc(Cl)cc4)cc3)CC2)c(C)cc1OC(C)C", "note": "[TCMDC-138309]", "% Inhibition": 96.15}, {"smiles": "COc1ccc(NC(=O)Nc2ccc(-c3cccc(-c4nc5c(C)cccc5[nH]4)c3)cc2)cc1", "note": "[TCMDC-133245]", "% Inhibition": -21.29}, {"smiles": "COC(=O)c1ccc2c(-c3nc4ccc(OC)cc4[nH]3)c[nH]c2c1", "note": "[TCMDC-135457]", "% Inhibition": 32.14}, {"smiles": "CC(C)CCNc1nc(NCc2ccccc2)c2cc(O)ccc2n1", "note": "[TCMDC-138436]", "% Inhibition": 91.5}, {"smiles": "COc1cc(Cc2cnc(N)nc2N)cc(OCCCCC2NC(=O)NC2=O)c1OC", "note": "(stereo not drawn) [TCMDC-137299]", "% Inhibition": 4.359}, {"smiles": "CCCOc1ccc(C(F)(F)F)cc1NC(=O)c1nc2nc(C)cc(C)n2n1", "note": "[TCMDC-125466]", "% Inhibition": -88.48}, {"smiles": "COc1ccc2nccc([C@@H](O)CN3CCC(NC(=O)/C=C/c4ccc(Cl)c(C(F)(F)F)c4)CC3)c2c1", "note": "[TCMDC-141110]", "% Inhibition": -13.82}, {"smiles": "Cc1cccc(NC(=O)NC2CCN(CCCCCNC(=O)/C=C/c3ccc(Cl)c(Cl)c3)CC2)c1", "note": "[TCMDC-135702]", "% Inhibition": -17.93}, {"smiles": "Cn1cc(C2CCN(CCCCCNC(=O)/C=C/c3ccc(Cl)c(Cl)c3)CC2)c2cc(O)ccc21", "note": "[TCMDC-139364]", "% Inhibition": -26.1}, {"smiles": "CC1(C)N=C(N)N=C(N)N1OCc1cccc2c1ccc1ccccc12", "note": "[TCMDC-131327]", "% Inhibition": 39.55}, {"smiles": "CNc1c2c(nc3ccc(NC(=O)CCCCCCc4ccccc4)cc13)CCCC2", "note": "[TCMDC-139066]", "% Inhibition": 79.48}, {"smiles": "CC(=O)N[C@H](C(=O)Nc1ccc(-c2ccc(-c3nc4ccc(C(F)(F)F)cc4[nH]3)cc2)cc1)C(C)C", "note": "[TCMDC-136854]", "% Inhibition": -3.438}, {"smiles": "O=C(Nc1cccc(CN2CCCN(Cc3ccc(O)cc3)CC2)c1)c1cc2ccccc2o1", "note": "[TCMDC-141859]", "% Inhibition": 49.98}, {"smiles": "O=C(Nc1cccc(N2CCC(NCCCn3ccnc3)CC2)c1)c1cccc(C(F)(F)F)c1", "note": "[TCMDC-124663]", "% Inhibition": 36.86}, {"smiles": "O=C(Nc1ccc(C(F)(F)F)cc1)NC1CCN(c2ccnc3ccccc23)C1", "note": "(stereo not drawn) [TCMDC-133578]", "% Inhibition": 40.18}, {"smiles": "CCOC(=O)C1=C(C)N=c2sc(=Cc3cc(Cl)ccc3O)c(=O)n2C1c1cc(OC)c(OC)cc1Br", "note": "(stereo not drawn) [TCMDC-124116]", "% Inhibition": 34.65}, {"smiles": "CC(C)(C)c1ccc(NC(=O)c2ccc(CN3CCCN(Cc4cccc(Cl)c4)CC3)cc2)cc1", "note": "[TCMDC-136432]", "% Inhibition": -29.42}, {"smiles": "O=C(NCc1cccc(F)c1)Nc1ccc(-c2cccc(-c3nc4ccccc4[nH]3)c2)cc1", "note": "[TCMDC-133297]", "% Inhibition": 6.044}, {"smiles": "CC(=O)N1Cc2ccccc2C1=O", "note": "[TCMDC-131706]", "% Inhibition": 7.417}, {"smiles": "C(=Cc1ccccc1)C=NNc1ccnc2ccccc12", "note": "[TCMDC-142061]", "% Inhibition": -65.55}, {"smiles": "Cc1c(C)n(C2CCCCC2)c2ncnc(OC3CCN(CC(=O)NC4CC4)CC3)c12", "note": "[TCMDC-124853]", "% Inhibition": 15.8}, {"smiles": "CCc1cccc2c(C#N)cn(CC(=O)NCCc3ccccc3)c12", "note": "[TCMDC-124363]", "% Inhibition": 56.03}, {"smiles": "CCNc1cc(C(=O)N[C@@H](Cc2ccccc2)[C@H](O)CNCc2cccc(-c3cncnc3)c2)cc(N2CCCC2=O)c1", "note": "[TCMDC-141687]", "% Inhibition": 18.59}, {"smiles": "O=c1cc(NCCCNCc2cccc(OC(F)(F)F)c2)[nH]c2ccccc12", "note": "[TCMDC-139418]", "% Inhibition": 80.26}, {"smiles": "COc1ccccc1N1CCN(CCCCNC(=O)c2ccc(NC(=O)c3ccc(OC(F)(F)F)cc3)cc2)CC1", "note": "[TCMDC-137780]", "% Inhibition": -5.009}, {"smiles": "CCCc1cc(NCC)nc(Nc2ccc(C)cc2)n1", "note": "[TCMDC-134013]", "% Inhibition": -22.6}, {"smiles": "Cc1ccc(CN2CCCN(Cc3cccc(NC(=O)c4cc5ccccc5s4)c3)CC2)cc1C", "note": "[TCMDC-141879]", "% Inhibition": 80.31}, {"smiles": "CCCOc1cc(O)c(-c2n[nH]c(C)c2Oc2ccccc2)cc1CC", "note": "[TCMDC-125714]", "% Inhibition": -75.18}, {"smiles": "CC1CN(c2cnn(Cc3ccc(NC(=O)Nc4ccc(-c5ccccc5)cc4)cc3)c(=O)c2Cl)CC(C)N1", "note": "(stereo not drawn) [TCMDC-141940]", "% Inhibition": 80.37}, {"smiles": "CN1CCN(CCCNCc2ccccc2-c2cccc(CNCc3ccc4c(c3)OCO4)c2)CC1", "note": "[TCMDC-140476]", "% Inhibition": 103.3}, {"smiles": "O=C(NCCCCN1CCC(c2ccc3ccccc3c2O)CC1)c1ccc(NC(=O)c2ccc(Cl)cc2)cc1", "note": "[TCMDC-138654]", "% Inhibition": 82.05}, {"smiles": "c1cncc(-c2cc(N3CCCCC3)nc(-c3ccncc3)n2)c1", "note": "[TCMDC-125594]", "% Inhibition": 3.34}, {"smiles": "COc1ccc(C(=O)Nc2cc(Br)c3c(c2)CNCC3)cc1C(F)(F)F", "note": "[TCMDC-139728]", "% Inhibition": 19.24}, {"smiles": "Cc1cccc2[nH]c(-c3ccc(-c4ccc(NC(=O)C(=O)c5cccn5C)cc4)cc3)nc12", "note": "[TCMDC-136908]", "% Inhibition": 78.98}, {"smiles": "FC(F)(F)Oc1ccc(-c2cnc3ccc(NCc4ccncc4)nn23)cc1", "note": "[TCMDC-136681]", "% Inhibition": 34.75}, {"smiles": "Cc1ccc2c(=O)n(C)c(=O)n(C)c2n1", "note": "[TCMDC-123937]", "% Inhibition": 60.67}, {"smiles": "Cc1cc(N2CCCC2)nc(Nc2ccc(NC(=O)c3ccc4c(c3)OCO4)cc2)n1", "note": "[TCMDC-124955]", "% Inhibition": -35.01}, {"smiles": "COc1ccc(-n2ccnc2SCC(=O)Nc2cc(C(F)(F)F)ccc2Cl)c(OC)c1", "note": "[TCMDC-123822]", "% Inhibition": 7.482}, {"smiles": "CC(C)(C)c1ccc2nc(-c3ccc(/C=C/C(=O)NC4CCN(Cc5ccccc5)CC4)cc3)[nH]c2c1", "note": "[TCMDC-140456]", "% Inhibition": 48.62}, {"smiles": "CC(=O)Nc1ccc(C(=O)Nc2cccc(-c3ccc(-c4nc5cc(C(F)(F)F)ccc5[nH]4)s3)c2)cn1", "note": "[TCMDC-136825]", "% Inhibition": 32.63}, {"smiles": "CC(=O)Oc1c(Br)c(C)nc(C)c1-c1ccc(Oc2ccc(OC(F)(F)F)cc2)cc1", "note": "[TCMDC-137383]", "% Inhibition": 72.41}, {"smiles": "CN1CC=C(c2csc3ccc(NC(=O)Nc4ccc(-c5ccncc5)c(Cl)c4)cc23)CC1", "note": "[TCMDC-139226]", "% Inhibition": -3.853}, {"smiles": "CC(C)C[C@H](NC(=O)c1ccc(OCCN2CCOCC2)cc1)C(=O)N[C@H](/C=N/NC(=O)c1ccccc1)CCc1ccccc1", "note": "[TCMDC-135817]", "% Inhibition": 2.96}, {"smiles": "COC(=O)c1ccc(CC(C)NCC(O)c2ccc(Cl)c(Cl)c2)cc1", "note": "(stereo not shown) [TCMDC-131431]", "% Inhibition": 21.35}, {"smiles": "Nc1nc(N)c2cc(N(Cc3ccccc3)Cc3ccccc3)ccc2n1", "note": "[TCMDC-137850]", "% Inhibition": -9.254}, {"smiles": "c1cc(Nc2nccc(-c3cnn4ncccc34)n2)cc(-c2cnco2)c1", "note": "[TCMDC-138684]", "% Inhibition": -9.488}, {"smiles": "c1cncc(CCNCc2ccc(-c3ccc(CNC4Cc5ccccc5C4)cc3)cc2)c1", "note": "[TCMDC-141458]", "% Inhibition": 22.23}, {"smiles": "CCNc1cc(C(=O)N[C@@H](Cc2ccccc2)[C@H](O)CNC2CCC(C)(C)C2)cc(N2CCCCS2(=O)=O)c1", "note": "(stereo partly shown) [TCMDC-135302]", "% Inhibition": 9.387}, {"smiles": "FC(F)(F)c1ccc2nc(-c3ccc(-c4ccc(CNCc5ccccc5)cc4)cc3)[nH]c2c1", "note": "[TCMDC-132705]", "% Inhibition": 55.9}, {"smiles": "COC(=O)c1cccc(CNCc2ccc(-c3ccc(-c4nc5cc(F)ccc5[nH]4)cc3)cc2)c1.O=C(O)C(F)(F)F", "note": "[TCMDC-132953]", "% Inhibition": 44.17}, {"smiles": "CCN(C)c1cc(C(=O)N[C@@H](Cc2ccccc2)[C@H](O)CNC(C)(C)c2cccc(OC)c2)cc(N2CCCC2=O)c1", "note": "[TCMDC-134529]", "% Inhibition": 28.65}, {"smiles": "CN1CCN(c2ccc(-c3cccc(NC(=O)c4cccc([N+](=O)[O-])c4)c3)nn2)CC1", "note": "[TCMDC-125452]", "% Inhibition": -8.078}, {"smiles": "O=C(/C=C/c1ccc(Cl)c(Cl)c1)N1CCC(CN2CCC(c3c[nH]c4cc5c(cc34)OCO5)CC2)CC1", "note": "[TCMDC-139838]", "% Inhibition": -10.77}, {"smiles": "O=C(c1cc(-c2ccccc2)n[nH]1)N1CCN(S(=O)(=O)c2ccc(Cl)s2)CC1", "note": "[TCMDC-124697]", "% Inhibition": 44.38}, {"smiles": "O=C(Nc1cc(F)cc(F)c1)N1CCOC(CCN2CCC(c3ccccc3)CC2)(c2ccc(Cl)c(Cl)c2)C1", "note": "(stereo not shown) [TCMDC-135333]", "% Inhibition": 17.76}, {"smiles": "Cn1nccc1C(=O)NCCNCc1cccc(-c2csc(-c3nc4ccccc4[nH]3)c2)c1", "note": "[TCMDC-133002]", "% Inhibition": -62.03}, {"smiles": "CN1CCC(NCc2cccc(-c3nn(C)c4nc(NC5CCCC5)ncc34)c2)CC1", "note": "[TCMDC-134840]", "% Inhibition": 110.3}, {"smiles": "CC1(C)CC(NC(=O)NC2CCN(Cc3ccccc3)CC2)CC(C)(CNC(=O)NC2CCN(Cc3ccccc3)CC2)C1", "note": "(stereo not shown) [TCMDC-139018]", "% Inhibition": 101.1}, {"smiles": "CC(C)NCc1ccc(-c2ccc(CN3CCCC(c4ccccc4)C3)cc2)c(C(=O)NCC2CCCCC2)c1", "note": "(stereo not shown) [TCMDC-134699]", "% Inhibition": 33.35}, {"smiles": "CCc1c(CCNCCCCCCNCCc2ccc(Br)cc2)ccc(O)c1O", "note": "[TCMDC-132044]", "% Inhibition": 115.9}, {"smiles": "CCC(C)NS(=O)(=O)c1ccc2nc(Nc3ccc(C)c(Cl)c3)n([C@H](C)C(C)(C)C)c2c1", "note": "(stereo partly shown) [TCMDC-136238]", "% Inhibition": 38.05}, {"smiles": "O=C(NCCCCN1CCC(c2c[nH]c3ccccc23)CC1)c1sc(-c2ccc(C(F)(F)F)cc2)nc1CO", "note": "[TCMDC-138780]", "% Inhibition": -12.54}, {"smiles": "COc1ccc2nccc([C@@H](O)CN3CCC(CO)(NCc4cc5ccccc5o4)CC3)c2c1", "note": "[TCMDC-140494]", "% Inhibition": 12.97}, {"smiles": "CC(=O)Nc1ccc(C(=O)Nc2cccc(-c3cccc(-c4nc5ccccc5[nH]4)c3)c2)cn1", "note": "[TCMDC-136820]", "% Inhibition": 6.09}, {"smiles": "Cc1ccccc1C1CCN(C2CCC(NC(=O)/C=C/c3cccc(Cl)c3F)CC2)CC1", "note": "(stereo not shown) [TCMDC-133513]", "% Inhibition": -35.56}, {"smiles": "O=C(Nc1ccc(F)cc1)NC1CCN(c2ccnc3ccccc23)C1", "note": "(stereo not drawn) [TCMDC-133577]", "% Inhibition": 52.59}, {"smiles": "O=S(=O)(NC1CCN(c2ccnc3ccccc23)C1)c1ccc(OC(F)(F)F)cc1", "note": "(stereo not shown) [TCMDC-133581]", "% Inhibition": 2.209}, {"smiles": "Cn1cc(CN2CCCC(COC(c3ccccc3)c3ccccc3)C2)cn1", "note": "(stereo not drawn) [TCMDC-136042]", "% Inhibition": 17.19}, {"smiles": "COc1cc(-c2nnc(SCC(=O)Nc3cc(C)on3)n2C)cc(OC)c1O", "note": "[TCMDC-123652]", "% Inhibition": -77.31}]}]}
